Molecules are shown by their SMILES. Results filed as inconclusive are left out. Calls of active or inactive are those of the source. The calls were made as follows: active = hit-call score of the fitted dose curve at least 0.9, where 1 is the maximum; inconclusive = response in the unintended direction; inactive = score below 0.9.

The experiment in a line: TOX21_p53_BLA_p5_viability: Viability Assessment in the Tox21 HCT-116 p53 Agonism Beta-lactamase Assay, Phase 5 (AID 2283600). The procedure, abridged:
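After the 460/530 nm beta-lactamase measurement, the wells received an ATP-detection luciferase reagent; signal was read 30 min later at RT. Compound treatment lasted 16 h on cells pre-incubated 5 h post-seeding.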
On to `CC1=C(/C=C/C(C)=C/C=C/C(C)=C/C(=O)O)C(C)(C)CCC1`, for which the outcome was inactive.
For orientation: AC50 means the concentration at which the activity in the assay is half-maximal. Consider `CC(=O)NC1(c2cccc(F)c2)CCN(CC[C@@]2(c3ccc(Cl)c(Cl)c3)CN(c3ccccc3)C(=O)CO2)CC1`, for which the AC50 is 60.3 µM (active).
As for `Cc1cc(C)c(O)c(C)c1`, the compound was classed as inactive.
The same measure, in the same setting: to `CC(C)(C)c1cccc(C(C)(C)C)c1O` belongs “inactive”.
`CCCOc1sc(C(=O)N2CCC(c3cc(CN)ccc3F)CC2)c(C)c1Br`: the AC50 is 80.1 µM (active).
For the compound `OC1CCCCC1`, the result was inactive.
As for `CC(C)(C)c1cc(C(C)(C)C)c(O)c(C(C)(C)C)c1`, the compound was classed as inactive.
On the same count and under the same terms, to `CCN(CC)CCNc1ccc(CNC=O)c2sc3ccc(OC)cc3c(=O)c12` belongs “inactive”; to `CCc1nn(C2CCCCC2)c2cc(C3(C#N)CCC(C(=O)O)CC3)ccc12` (stereo unspecified), “inactive”.
Still for that read-out and setting: with `OCCC(F)(F)C(F)(F)C(F)(F)C(F)(F)C(F)(F)C(F)(F)C(F)(F)C(F)(F)F` the entry was “inactive”; with `CCCCCCC(=O)O`, “inactive”.
`COC(=O)CCCCC(=O)OC`: the compound was classed as inactive.
On the same count and under the same terms, with `CCCCOCCO` the entry was “inactive”.
`OCCC(F)(F)C(F)(F)C(F)(F)C(F)(F)C(F)(F)C(F)(F)F`: the result was inactive.
Regarding `C[C@@H]1C[C@H]2[C@@H]3CCC4=CC(=O)C=C[C@]4(C)[C@@]3(F)[C@@H](O)C[C@]2(C)[C@@]1(O)C(=O)COP(=O)(O)O`, the outcome was inactive.
The same measure, in the same setting: to `ClC1=C(Cl)C(Cl)(Cl)C(Cl)=C1Cl` belongs “inactive”.

For the origin of these results see PubChem BioAssay (EPA / NIEHS).
